The whole screen tested about 310,000 compounds, of which about 14,000 (4.5%) showed an effect of 50% or more. Effects have a minus sign here. The sample holds strong results, similar compounds and a random draw of the others, so the mix is not that of the screen.
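Note: peak tail current of the secondary pulse compared with the same well before compound.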

For the assay, the target named is human ether-à-go-go-related gene (hERG) potassium channel (human, UniProt Q12809). Put plainly: primary screen, population patch clamp on CHO cells stably expressing hERG; higher = less effect of the substance.
human ether-à-go-go-related gene (hERG) potassium channel, sequence (Q12809 whole entry, looked up): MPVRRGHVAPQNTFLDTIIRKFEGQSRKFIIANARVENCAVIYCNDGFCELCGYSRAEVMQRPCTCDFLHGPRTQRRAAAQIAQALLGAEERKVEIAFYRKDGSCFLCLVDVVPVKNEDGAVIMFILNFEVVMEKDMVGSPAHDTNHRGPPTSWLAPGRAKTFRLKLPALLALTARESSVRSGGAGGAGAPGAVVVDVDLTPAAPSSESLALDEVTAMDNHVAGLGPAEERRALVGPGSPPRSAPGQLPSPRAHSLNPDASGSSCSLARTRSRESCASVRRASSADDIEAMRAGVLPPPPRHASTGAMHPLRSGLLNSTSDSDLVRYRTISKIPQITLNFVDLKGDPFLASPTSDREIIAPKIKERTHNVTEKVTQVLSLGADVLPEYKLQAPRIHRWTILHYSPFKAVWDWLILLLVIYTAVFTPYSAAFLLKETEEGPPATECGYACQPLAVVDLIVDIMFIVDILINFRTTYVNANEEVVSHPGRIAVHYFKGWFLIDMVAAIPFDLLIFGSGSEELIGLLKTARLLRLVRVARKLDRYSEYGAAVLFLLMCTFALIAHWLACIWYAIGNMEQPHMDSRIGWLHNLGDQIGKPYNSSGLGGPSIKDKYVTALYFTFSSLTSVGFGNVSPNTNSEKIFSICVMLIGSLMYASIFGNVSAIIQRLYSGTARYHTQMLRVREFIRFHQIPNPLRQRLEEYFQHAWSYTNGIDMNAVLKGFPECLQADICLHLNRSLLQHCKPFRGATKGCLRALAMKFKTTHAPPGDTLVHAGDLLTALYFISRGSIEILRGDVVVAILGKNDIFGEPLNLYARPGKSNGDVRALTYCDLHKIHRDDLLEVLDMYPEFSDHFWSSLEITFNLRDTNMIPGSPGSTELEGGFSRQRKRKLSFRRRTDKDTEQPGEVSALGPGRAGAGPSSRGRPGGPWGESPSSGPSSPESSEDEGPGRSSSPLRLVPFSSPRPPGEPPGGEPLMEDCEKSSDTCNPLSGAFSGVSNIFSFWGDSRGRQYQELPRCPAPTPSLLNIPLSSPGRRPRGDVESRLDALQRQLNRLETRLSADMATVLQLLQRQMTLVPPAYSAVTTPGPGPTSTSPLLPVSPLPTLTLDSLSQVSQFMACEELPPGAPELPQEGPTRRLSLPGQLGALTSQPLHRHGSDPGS
`CC(=O)N(C)c1ccc(NC(=S)Nc2cccc3ccccc23)cc1`: the “hERG current change (%, negative = inhibition) at 10uM” value is on record as 3.38%.

For `Cc1ccc(N(CC(O)CN2CCCCC2)S(=O)(=O)c2ccccc2)cc1` (stereo not shown), the “hERG current change (%, negative = inhibition) at 10uM” value is on record as -68%.

`CCOc1ccc2ncc(S(=O)(=O)c3ccccc3)c(N3CCC4(CC3)OCCO4)c2c1`: the “hERG current change (%, negative = inhibition) at 10uM” value is recorded as -42.4%.

Take `COc1cccc(C(=O)NC2CCN(CC(=O)NCc3ccccc3OC)CC2)c1`: the “hERG current change (%, negative = inhibition) at 10uM” value is -10.7%.

Turning to `CC(C)C[C@H](NC(=O)c1nc[nH]c1C(=O)N1CC[NH2+]CC1)C(=O)OCc1ccccc1.[Cl-]`, the “hERG current change (%, negative = inhibition) at 10uM” value is 20.5%.

As for `COc1ccc(NC(=O)C/C(C)=N/NC(=O)c2cccs2)c([N+](=O)[O-])c1`, the “hERG current change (%, negative = inhibition) at 10uM” value is listed as -54.4%.

As to `S=C(Nc1ccc(Cl)cc1)N(CCCN1CCOCC1)Cc1ccco1`, the “hERG current change (%, negative = inhibition) at 10uM” value is given as -26%.

With `CCCCN(CC)CCCNC(=O)c1cc2c(=O)[nH]c3ccccc3c2s1`, the “hERG current change (%, negative = inhibition) at 10uM” value is given as -0.682%.

As for `O=C(/C=C/c1ccc([N+](=O)[O-])cc1)c1cccnc1`, the “hERG current change (%, negative = inhibition) at 10uM” value was -53%.

For the molecule `O=C(CCNS(=O)(=O)c1cccc2nsnc12)N1CCN(c2ccccn2)CC1`, the “hERG current change (%, negative = inhibition) at 10uM” value was found to be -24%.

Regarding `Cc1cc2[nH]c3c(c[n+](C)c4ccccc34)c2cc1C.[I-]`, the “hERG current change (%, negative = inhibition) at 10uM” value was -77.8%.

For `COc1ccc(CCC(=O)NCCS(=O)(=O)N2CCN(c3ccc(F)cc3)CC2)cc1`, the “hERG current change (%, negative = inhibition) at 10uM” value is recorded as -58.8%.

With `COc1ccc(C)cc1C(=O)CCC(=O)NCCc1ccc(S(N)(=O)=O)cc1`, the “hERG current change (%, negative = inhibition) at 10uM” value is reported as 19.6%.

On to `Cc1ccc(Cl)cc1N1CCN(C(=O)c2noc(C)c2[N+](=O)[O-])CC1`, for which the “hERG current change (%, negative = inhibition) at 10uM” value was 1.15%.

On to `O=C(CCN1CCCCO1)N1CCCC(Nc2cccc(F)c2)C1` (stereo not shown), for which the “hERG current change (%, negative = inhibition) at 10uM” value is on record as 14%.

On to `Cc1ccc(C(c2nnnn2CCc2ccccc2)N2CCC(C)CC2)cc1.Cl` (stereo not shown), for which the “hERG current change (%, negative = inhibition) at 10uM” value is reported as 13.8%.

As for `Cl.OCCNCc1cccc(OCc2ccc(Cl)cc2)c1`, the “hERG current change (%, negative = inhibition) at 10uM” value is on record as -12.9%.

`Cc1cccc(CCN2C(N(C)C)=NC[C@@H]2CC(C)C)c1`: the “hERG current change (%, negative = inhibition) at 10uM” value was -18.1%.

Regarding `NC(=O)c1ccc(NC(=O)CN2CCOCC2)cc1`, the “hERG current change (%, negative = inhibition) at 10uM” value was found to be 17.9%.

Consider `COc1ccc(C/C(O)=C(\C#N)c2nc3ccccc3s2)cc1`, for which the “hERG current change (%, negative = inhibition) at 10uM” value was 11.6%.

In the case of `COc1ccc(NC(=O)c2cc(S(=O)(=O)Nc3ccc(OC)cc3)cs2)cc1`, the “hERG current change (%, negative = inhibition) at 10uM” value is reported as -3.01%.

Regarding `CCN(CC)c1ccc(N=Cc2c(O)n(-c3ccccc3C)c(=O)[nH]c2=O)cc1`, the “hERG current change (%, negative = inhibition) at 10uM” value was -29.2%.

Take `CCn1cc(C(=O)NCC(OC)OC)c(=O)c2cc(S(=O)(=O)N(C)C3CCCCC3)ccc21`: the “hERG current change (%, negative = inhibition) at 10uM” value is given as -44.2%.

With `C=CCSc1nnnn1-c1ccc(OC)cc1`, the “hERG current change (%, negative = inhibition) at 10uM” value came out at -20%.

As to `Cc1ccc(S(=O)(=O)Cn2nnnc2C(CC(C)C)N2CCC(C(N)=O)CC2)cc1` (stereo not shown), the “hERG current change (%, negative = inhibition) at 10uM” value is on record as -12.2%.

The values are drawn from paper PMC4336329 (PLoS ONE, 2015).
